From the OligoGym collection

What follows are sequences tested against ADD2 (assay: pooled miR-30 sensor sort-seq; sequence = guide strand). Conditions: shRNA.
Note: reference of the scale not given here.

Sequence | sensor-assay potency score (higher = more potent)
TTAGAGGTATCAACATCCGTGT | -0.242
TCAAGTTCTAGTTTCTTCCTCT | 0.727
TTGACCTCTGATTTAGTCTGAG | 0.252
TTAAATGTAGAGATAGCTCCAT | 0.598
TTTGGTATCCTCGTCTCCCTTG | -0.18
TGACTTCACATCTTGTCGGTTT | -0.214
TTTGTCTCTGCCTCCTTCGCTG | -0.0606
TTGGCTAGTCACTTTGAGCAGC | -0.569
TCTTATAGCTCTTCCATCCATC | -0.635
TAAATGTAGAGATAGCTCCATC | -0.556
TTTCTGTCTTCTTAGTACCTTC | -0.453
TATAGCTCTTCCATCCATCATT | -1.04
TTGTCTCTGCCTCCTTCGCTGG | -1.43
TTCCTCTCCACCTCTTTCTTGT | -0.367
TTCTAGTTTCTTCCTCTCCACC | -1.02
TTGATAGGCGTCATCATGGAGA | -0.575
TTGTTCTCGAATCTTGTTCCTC | -0.198

What follows are sequences tested against ADIPOR1 in the same assay as above. Conditions: shRNA.

Sequence | sensor-assay potency score (higher = more potent)
AAACTCTTCCATCTTCTCCATG | -1.3
TCTCTGAATGACAATAGACGGT | -0.907
ATAATTAGAAGAGCAATCCCTG | -1.25
TAGAAGGAATAATAGAGCCAGG | -1.35
ATGAAGTACATATTTGGTCTGA | -0.176
TTATTTTTAAAAGCACTTGGGA | -0.469
TAGTCGTTGTCCTTTAGCCAGT | -0.984
TGAATGACAATAGACGGTGTGA | 0.0155
TAATTAGAAGAGCAATCCCTGA | -1.23
TAGACGGTGTGAAAGAGCCAGG | -1
TTGCTCTTCTTCAGCTTTGGGT | -0.543
TAGCAGATAGTCGTTGTCCTTT | -0.519

The sequences below were run against ADORA2B in the same assay as above. Conditions: shRNA.

Sequence | sensor-assay potency score (higher = more potent)
TTTCCTTGTGAGGTGTAGCTAT | -0.397
TCCCACTCTTGACATCTGCTTG | -0.99
TTTATTTTTCCATTGCCTCTAA | 0.2
TAATCCACACAGTAAAAGCAGC | -1.13
TTTTGTGAAAAGTGTAGCGGAA | 0.0237
TTGGTGGCACTGTCTTTACTGT | -1.19
TTTCACAATGAAAACCAGCCGT | -0.477
TAAATATATTTGTCAATCCTTG | -0.669
TTAAAAACAAAAGAGTCTGTTA | -0.121
TTAATGTAGATCACCAGCATTA | -1.17
TTGACAACTGAATTGGCATGTG | -0.143
